# APOBEC3A inh = APOBEC3A ssDNA deaminase inhibitors, primary screen, selectivity assay for APOBEC3G inhibitor project, biochemical, FAM/TAMRA oligo cleavage fluorescence; recombinant A3A, FAM/TAMRA ssDNA deamination fluorescence; inhibition, % at 20 µM; DNA dC->dU-editing enzyme APOBEC-3A (Homo sapiens), P31941; 330,000 compounds, 0.41% hits;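 active = at least 40% inhibition at 20 µM here, with at most 30% in a related deaminase screen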;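 note: plate controls were A3A with DMSO for no effect and wells lacking A3A enzyme for full effect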
# Target sequence (P31941 whole entry, looked up): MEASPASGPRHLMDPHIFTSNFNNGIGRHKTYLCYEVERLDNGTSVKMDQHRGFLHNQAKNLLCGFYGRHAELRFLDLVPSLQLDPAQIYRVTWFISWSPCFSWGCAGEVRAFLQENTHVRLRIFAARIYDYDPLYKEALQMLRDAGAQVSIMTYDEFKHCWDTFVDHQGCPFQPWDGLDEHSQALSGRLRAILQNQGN
# PHOSPHO1 block = PubChem AID 1565 | Phosphoethanolamine/phosphocholine phosphatase (Homo sapiens), Q8TCT1 | recombinant PHOSPHO1, absorbance phosphatase assay | inhibition, % at 13.3 µM | 290,000 compounds, 1.1% hits; in the data active = inhibition above about 60%
# Target sequence (Q8TCT1 whole entry, looked up): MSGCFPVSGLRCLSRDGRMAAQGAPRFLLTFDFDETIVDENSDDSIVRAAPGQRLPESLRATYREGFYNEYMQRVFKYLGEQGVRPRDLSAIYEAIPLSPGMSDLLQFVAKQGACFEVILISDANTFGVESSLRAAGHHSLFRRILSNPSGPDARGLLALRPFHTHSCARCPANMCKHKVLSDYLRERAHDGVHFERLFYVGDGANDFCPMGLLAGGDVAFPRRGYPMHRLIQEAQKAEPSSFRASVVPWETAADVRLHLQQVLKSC
# Wnt act = Wnt/beta-catenin pathway activators, primary screen, cell-based, plate reader, single point; 300,000 compounds, 1.2% hits; activation, % at 9.35 µM; Wnt/beta-catenin reporter cell assay, activator; in the data active = activation above about 30%, passing the limit was not always enough;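 note: 0% = neutral control wells and 100% = positive control wells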
# A3G deaminase = APOBEC3G DNA deaminase inhibitors, primary screen, biochemical, fluorescence, single-stranded DNA substrate, uHTS | 330,000 compounds, 0.28% hits | recombinant A3G, ssDNA deamination FAM/TAMRA fluorescence | inhibition, % at 20 µM;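 active = inhibition of at least 40% at 20 µM, with no more than 30% in the related APOBEC3A deaminase screen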;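 note: plate controls were DMSO wells with A3G for no effect and wells lacking A3G enzyme for full effect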
# esBAF inh = Bmi1 luciferase reporter increase in mESCs, primary screen, esBAF inhibitor project, mouse ES cells, Bmi1 luciferase knock-in, single point; 24 h; 100% = twice the neutral-well signal; reporter increase, % at 12.5 µM; 350,000 compounds, 2% hits; in the data active = activation above about 40%;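 note: 0% = median of the plate's neutral control wells and 100% = double that signal; a rise in the Bmi1 reporter signal indicates esBAF inhibition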
# MITF act = activators of MITF-driven TRPM1 promoter reporter, primary screen, cell-based, SK-MEL-5, luciferase, single point | SK-MEL-5 TRPM1-promoter luciferase, 24 h; % of positive control, neutral wells = 0 | activation, % at 12.5 µM | 300,000 compounds, 0.75% hits | AID 588334, 2011;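 active = mean activation of at least 80% with every replicate also reaching 80%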;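 note: 0% = neutral control wells and 100% = parthenolide positive control wells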
# A3A conf = APOBEC3A deaminase inhibitors, retest, confirmation, selectivity assay for APOBEC3G inhibitor project, biochemical, single concentration, fluorescence readout. shares compounds with APOBEC3A inh. recombinant A3A, ssDNA deaminase UDG fluorescence assay. inhibition, % at 20 µM. 1,400 compounds, 63% hits. AID 493151, 2011;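 active = inhibition reaching a set limit, 80% of the first screen's cutoff, at 20 µM in any replicate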;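 note: plate controls were DMSO wells with A3A for no effect and wells lacking A3A enzyme for full effect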
# UDG ctr A3A = E. coli UDG inhibitors, confirmation, counter-screen for APOBEC3A inhibitor project, biochemical, single concentration, fluorescence, FAM/TAMRA oligo; shares compounds with APOBEC3A inh; UDG counterscreen, FAM/TAMRA uracil oligo fluorescence; inhibition, % at 20 µM; 1,000 tested, under 10 active; AID 504714, 2011; call rule not given here
# The depositor's hits bear a star; / = no result given. Rows were chosen to be rich in hits. Some 3.6% of all compounds tested hit in one or more screens of this group.
SMILES,APOBEC3A inh,PHOSPHO1 block,Wnt act,A3G deaminase,esBAF inh,MITF act,A3A conf,UDG ctr A3A
O=C(CN(c1ccccn1)S(=O)(=O)c1ccccc1)N/N=C/c1cccc([N+](=O)[O-])c1,44*,-2,/,4,/,3,15,/
COc1ccc(C(=O)C[N+]2(C)CCOCC2)cc1,64*,80*,-2,20,/,-1,67*,-2
Cc1ccc(OCC(=O)Nc2nnc(S(=O)(=O)N3CCC(C)CC3)s2)cc1,43*,15,-2,21,-2,3,20,/
CCn1c(SCC(=O)N2CCCC2)nnc1-c1ccc(N)cc1,44*,2,0,25,2,/,65*,3
CCS(=O)(=O)NCC[C@H]1CC[C@H](NC(=O)Nc2ccccc2)[C@@H](CO)O1,/,/,/,/,0,/,/,/
C[C@H]1CN([C@@H](C)CO)C(=O)c2cc(/C=C/c3ccccc3)cnc2O[C@H]1CN(C)C(=O)c1ccc2c(c1)OCO2,/,/,/,/,0,/,/,/
C=CCn1c(SCC)nc2sc3c(c2c1=O)CCc1ccccc1-3,1,49,-2,-6,-13,-14,/,/
CN(C(=O)/C=C/c1ccco1)c1ccccc1C(=O)O,44*,2,-2,10,/,8,22*,-2
CCN(CC(=O)Nc1c(F)cccc1F)C(=O)c1cccc(-n2cccc2)c1,75*,/,-1,18,-2,2,55*,-3
CN1/C(=C\C=[N+](C)c2ccccc2)C(C)(C)c2ccccc21,56*,-50,/,13,-30,-31,77*,-33
COc1ccc(NC(=O)c2oc3ccccc3c2NC(=O)C2CC2)cc1OC,3,36,1,-6,13,18,/,/
CCOC(=O)c1c(NC(=O)c2ccc(N3C(=O)[C@@H]4[C@H](C3=O)[C@H]3C=C[C@@H]4C3)cc2)sc2c1CC(C)CC2 (stereo partly drawn),91*,-30,/,-5,/,-1,6,6
COc1ccc(-c2noc(CSc3nc(-c4ccccc4)cc(=O)[nH]3)n2)cc1,56*,102*,/,14,0,-5,22,/
O=C(NCC(c1ccco1)N1CCOCC1)c1c(F)cccc1F (stereo not drawn),43*,/,0,-7,/,-3,-2,-3
Cc1c(Cl)cccc1NC(=O)CNC(=O)c1ccc2c(c1)OCCO2,51*,/,12,9,3,16,41*,2
C[N+](C)(C)CCOC(=O)C1(c2ccccc2)CCCC1,60*,57,/,16,/,7,76*,-2
CCC(=O)Nc1ccc2c(c1)C(=O)N(C)C[C@@H](OC)[C@H](C)CN(CCc1ccccc1)[C@H](C)CO2,/,/,/,/,3,/,/,/
CCOc1c(Br)cc(Br)cc1/C=C1\SC(N)=NC1=O,69*,-6,-1,18,2,/,82*,2
O=C(O)[C@H]1Cc2ccccc2CN1S(=O)(=O)c1ccc(F)cc1,0,20,1,-2,-1,2,/,/
C[C@H]1CCCCO[C@@H](CN(C)S(=O)(=O)c2cn(C)cn2)[C@@H](C)CN([C@@H](C)CO)C(=O)c2cc(NC(=O)C3CCCCC3)ccc2O1,/,/,/,/,-2,/,/,/
Cc1cc(C)cc(OCC(=O)N2N=C(C(F)(F)F)CC2(O)C(C)(C)C)c1 (stereo not drawn),56*,6,/,19,0,-4,48*,-1
COc1ccc(C(=O)NCCN2CCOCC2)c(OC)c1,6,24,-20,-2,-3,-7,/,/
COc1ccc2c(/C=C/c3cc[n+](C)cc3)c[nH]c2c1,45*,22,-2,12,-8,/,61*,3
O=C(CNS(=O)(=O)c1ccc(F)cc1)Nc1ccccc1,-3,33,1,-11,3,-1,/,/
CCC(C)c1ccccc1NC(=O)c1cccc(-n2cnnn2)c1 (stereo not drawn),52*,/,-1,2,-6,4,34*,-38
SMILES,APOBEC3A inh,PHOSPHO1 block,Wnt act,A3G deaminase,esBAF inh,MITF act,A3A conf,UDG ctr A3A
C[C@H](CO)N1C[C@H](C)[C@H](CN(C)C(=O)Nc2cccc3ccccc23)Oc2ccc(NC(=O)Nc3cccc4ccccc34)cc2C1=O,/,/,/,/,4,/,/,/
C[C@@H]1CN([C@H](C)CO)C(=O)CCCn2nncc2CO[C@@H]1CN(C)Cc1ccc(C(F)(F)F)cc1,/,/,/,/,-4,/,/,/
CCCNC(=O)C[C@@H]1CC[C@H]2[C@@H](COC[C@@H](O)CN2Cc2cccc(F)c2)O1,/,/,/,/,-2,/,/,/
Cc1ccc(C(=O)Nc2cccc(-c3ccc(N4CCOCC4)nn3)c2)cc1C,2,/,29,0,/,76,/,/
O=C(Nc1cccnc1)c1ccc(Br)s1,-1,-25,/,-3,32,5,/,/
COC(=O)c1ccc(NC(=O)C2CCN(C(=O)Nc3ccccc3)CC2)cc1,59*,/,7,13,24,8,26,/
CC(=O)Nc1ccc(NC(=O)CCN2C(=O)c3ccccc3C2=O)cc1,-4,19,-1,-13,-7,/,/,/
Cc1csc(NC(=O)c2ccccc2O)n1,-1,19,/,-2,36,27,/,/
CC1CCN(S(=O)(=O)c2ccc(NC(=O)CN3C(=O)NC(C)(c4ccccc4)C3=O)cc2)CC1 (stereo not drawn),49*,/,2,4,-2,3,-3,/
C[C@H](CO)N1C[C@H](C)[C@H](CN(C)Cc2ccc(C(F)(F)F)cc2)Oc2ccc(NC(=O)Nc3cccc4ccccc34)cc2CC1=O,/,/,/,/,5,/,/,/
CCOc1ccccc1CSc1nc2ccccc2[nH]1,-1,-4,-1,-1,/,-13,/,/
O=C(N/N=C/c1cc(Br)c(Br)o1)c1ccc2c(c1)OCCO2,76*,17,37*,28,58*,/,50*,-1
CCC[N+]1(CC#CC2(O)CCCCC2)CCOCC1,74*,2,0,16,/,12,82*,3

# Source: PubChem
